Compound activity from PubChem BioAssay.
NPC1 promoter act: activates the NPC1 promoter; Huh7 NPC1 promoter luciferase reporter, 24 h; Potency, µM (top dose mostly 9.22 µM), for inactives: at the highest dose activation, most hits filed as activators; 320,000 compounds, 2.4% hits; AID 485313; further: % of control where 0% means no effect; nearly all actives have a fitted effect of over 60% in size
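Compounds in DMSO were transferred onto Huh7 NPC1-luciferase reporter cells pre-incubated 2 h; after 24 h at 37 °C, Amplite reagent was dispensed and luminescence recorded 10 min later.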
FLuc counter: inhibits or activates purified firefly luciferase, miR-21 counter-screen; purified FLuc, Km substrates, luminescence inhibition; Potency, µM (doses to about 57.5 µM), without a hit: at the highest dose activity change, negative = inhibition, hits mostly inhibitors; 360,000 compounds, 6.9% hits;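 further: plate controls were vehicle for no effect and reference inhibitor for full effect; nearly all actives have a fitted effect of over 55% in size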
Target sequence (P08659 whole entry, looked up): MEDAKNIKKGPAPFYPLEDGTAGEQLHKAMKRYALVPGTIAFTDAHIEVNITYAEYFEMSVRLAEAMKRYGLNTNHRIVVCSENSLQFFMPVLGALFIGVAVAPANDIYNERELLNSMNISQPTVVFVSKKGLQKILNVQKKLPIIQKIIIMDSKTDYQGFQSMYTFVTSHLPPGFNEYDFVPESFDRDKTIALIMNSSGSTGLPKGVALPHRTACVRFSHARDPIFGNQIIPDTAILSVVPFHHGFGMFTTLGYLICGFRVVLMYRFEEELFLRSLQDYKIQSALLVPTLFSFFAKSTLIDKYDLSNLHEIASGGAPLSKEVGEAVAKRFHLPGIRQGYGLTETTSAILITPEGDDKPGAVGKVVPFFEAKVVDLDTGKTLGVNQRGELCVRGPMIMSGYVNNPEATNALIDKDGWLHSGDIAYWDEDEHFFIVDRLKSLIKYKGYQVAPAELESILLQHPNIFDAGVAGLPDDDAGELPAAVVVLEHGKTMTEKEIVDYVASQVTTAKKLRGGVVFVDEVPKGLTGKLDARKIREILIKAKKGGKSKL
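Purified P. pyralis luciferase (10nM final) with 10uM D-luciferin and 10uM ATP (Km levels) in 50mM Tris acetate pH 7.5, 10mM Mg acetate, 0.01% Tween-20, 0.05% BSA; qHTS 6-point titration, ~60 µM downward; luminescence read.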
Rab9 promoter act: activates the Rab9 promoter. Potency, µM (highest dose often 9.22 µM), without a hit: at the highest dose activation, negative = inhibition, actives largely listed as activators. Huh7 Rab9 promoter-luciferase reporter, luminescence, 24 h. 320,000 compounds, 2.8% hits. AID 485297; further: % of control where 0% means no effect; nearly all actives have a fitted effect of over 60% in size
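Rab9 promoter-driven luciferase in stably transfected Huh7 cells; 1500 cells/well rested 2 h, exposed to compound in DMSO for 24 h at 37 °C, 5% CO2. Luminescence read 10 min after adding luciferase reagent at ambient temperature.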
p53 reactivator: restores transcriptional activity of mutant p53 | H1299 p53-A138V BP100-luciferase reporter, luminescence, 24 h | Potency, µM (top dose mostly 92.2 µM), without a hit: at the top dose activity change, positive = activation, hits mostly activators | 320,000 compounds, 0.063% hits | AID 504706; further: % of control where 0% means no effect; nearly all actives have a fitted effect of over 45% in size
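H1299 (p53-null), stable ts p53-A138V + BP100-Luc; 1000 cells/well, Opti-MEM/10% FBS; cpd 4 pt, 1:5; 24 h, 37 deg C, 5% CO2; detection reagent 10 min RT; luminescence.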
SMN2 splice enh: SMN2 splice variant enhancement. HEK293 SMN2-luciferase splicing reporter, luminescence, 30-36 h. Potency, µM (top dose mostly 46.1 µM), for inactives: at the highest dose activity change, positive = activation, actives largely listed as activators. 210,000 compounds, 2.8% hits; further: % of control where 0% means no effect; nearly all actives have a fitted effect of over 55% in size
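HEK293 cells carry an SMN2 […]–luciferase reporter in which exon 7 inclusion puts luciferase in frame. Cells were plated 10-12 h before compound addition, then incubated 30-36 h at 37C. ONE-Glo luminescence was read; sodium butyrate at 4.5 mM final served as control.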
ELG1 genotoxic: induces genotoxicity in HEK293T cells with luciferase-tagged ELG1; AID 504466; 330,000 compounds, 1.3% hits; Potency, µM (highest dose often 46 µM), inactives show at the highest dose activity change, positive = activation, actives largely listed as activators; HEK293T ELG1-luciferase reporter, luminescence, 16 h; further: % of control where 0% means no effect; nearly all actives have a fitted effect of over 60% in size
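Cells (2,000/well) expressing the ELG1-luciferase fusion are dosed by pin tool and kept 16 hr at 37 °C, 5% CO2. Signal comes from ONE-Glo luciferase reagent after 30 min at room temperature.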
The depositor's hits bear a star; ? = inconclusive; / = not tested or not shown; [ ] = remark or other dose. An excerpt weighted towards active compounds, which were near 7.4% of everything screened. The call rests on the fitted dose curve; in most records, active means well fitted curve in the direction sought with a large enough effect; inconclusive means small, poorly fitted or top-dose-only effect, or another doubt; inactive means no such curve, though single readings can be large; an effect the other way counts as inactive or inconclusive. Potency means the concentration at half of the fitted maximal effect.

SMILES	NPC1 promoter act	FLuc counter	Rab9 promoter act	p53 reactivator	SMN2 splice enh	ELG1 genotoxic
Nc1[nH]c(N=NC(=O)c2ccccc2)c2ccccc12	1.8µM*	4.8µM*	1.1µM*	?	2.8µM*	?
CC(C)C(=O)Nc1cccc(C(=O)OCC(=O)c2ccc(Cl)cc2Cl)c1	1%	1.2µM*	2%	16%	-7%	0%
Cc1ccc(NC(=O)c2c(C)oc3ncn(C)c(=O)c23)cc1F	/	-2%	/	/	/	/
COC(=O)C1CCN(c2csc3ccc(C)cc3c2=O)CC1	/	6µM*	/	/	/	/
O=C(Cc1nc2ccccc2[nH]1)c1ccc([N+](=O)[O-])cc1	3.2µM*	15µM*	?	24%	/	?
O=C1CCCC(O)=C1N=Nc1ccc(C(=O)O)cc1	0%	-2%	2%	3%	/	-4%
COc1ccc(/C=N/N2CCN(c3ccccc3OC)CC2)cc1Br	21%	15µM*	22%	/	/	12%
COC(=O)c1cc(NC(=O)c2ccoc2C)cc(C(=O)OC)c1	-4%	1%	-5%	-3%	10%	-3%
COCCCNC(=O)c1ccc2c3c(onc13)-c1ccccc1C2=O	3.2µM*	6µM*	0.71µM*	-13%	/	-11%
O=C(Nc1ccc2c(c1)OCO2)Nc1ccc(F)cc1F	1.4µM*	6µM*	1.4µM*	?	/	?
Cc1nc(SCC(=O)Nc2nnc(C(C)C)s2)n[nH]1	2%	0%	0%	3%	/	4%
COc1ccc(NC(=O)COC(=O)Cc2ccc(-c3ccccc3)cc2)c(OC)c1	-6%	13µM*	1%	4%	4%	1%
COc1ccc2c(C)c(CC(=O)NCc3ccc(C)cc3)c(=O)oc2c1OC	/	4%	/	/	3%	/
Cc1cc(C(=O)CSc2nc3ccc(Cl)cc3[nH]2)c(C)n1CC1CCCO1 (centres undefined)	-2%	?	-4%	14%	-82%	-8%
O=C(O)c1cc(N/N=C/C(Cl)=C/c2ccccc2)ccc1Cl	?	0.11µM*	?	-9%	0.89µM*	?
CCN=c1scc(C)n1/N=C/c1cc(Br)c(O)c(OC)c1	0%	?	1%	-2%	?	6%
Cc1ccc(C)c(N2CCN(c3c(CN4CCCC4)c(=O)oc4ccccc34)CC2)c1	/	-1%	/	/	9%	/
COc1ccc(/C=C/C(=O)Nc2cccc(F)c2)cc1	/	0.85µM*	/	/	4µM*	/
Cc1ccc(-n2ncc(C(=O)Nc3ccc4c(c3)OCO4)c2C2CCN(C(=O)OC(C)(C)C)CC2)c(C)c1	/	-18%	/	/	/	/
CCc1nnc(NC(=O)CC(C)c2ccccc2)s1 (centres undefined)	-2%	0%	-6%	13%	/	4%
O=C(Nc1ccc(Cl)cc1)OCc1cc(-c2ccccc2Cl)on1	-3%	0%	-13%	-4%	0%	0%
Cc1ccc(NC(=O)c2ccc(OCC3CCCO3)cc2)c(C)c1 (centres undefined)	21%	?	?	?	?	14%
COc1ccc(-c2noc(N3CCN(c4cccc(C)c4C)CC3)n2)cc1OC	/	1%	/	/	/	/
C=C1C[C@@]23CC[C@H]4[C@@](C)(CCC[C@@]4(C)C(=O)OC4OC(CO)C(O)C(O)C4O)[C@@H]2CC[C@]1(OC1OC(CO)C(O)C(O)C1OC1OC(CO)C(O)C(O)C1O)C3 (some centres undefined)	-5%[46.1 µM]	/	-8%[46.1 µM]	/	/	/
C[C@H]1Cc2c(COc3ccccc3)nc3c(c2CO1)CN(C(=O)c1cc(I)ccc1F)CC3	/	/	/	/	-15%[9.22 µM]	/
Clc1ccc(-c2nc3ccncc3[nH]2)cc1	?	11µM*	?	?	11µM*	?
Cc1cccc(NC(=O)c2ccc3c(c2)CCN3S(C)(=O)=O)c1	?	15µM*	?	-8%	/	?
